# EPAC1 antag: EPAC1 (human) antagonism; O95398; EPAC1 GEF assay, Rap1b-BODIPY-GDP exchange fluorescence; Potency, µM (highest dose often 115 µM), for inactives: top-dose activity change, negative = inhibition, most hits filed as inhibitors; actives 0.14% (n = 360,000); AID 720709;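 further: potency means the concentration at half of the fitted maximal effect; plate controls were vehicle for no effect and positive control for full effect; nearly all actives have a fitted effect of over 50% in size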
# EPAC1 ag: EPAC1 (human) agonism. Potency, µM (top dose mostly 154 µM), without a hit: top-dose activation, usual class: activators. actives 0.073% (n = 360,000). EPAC1 agonist qHTS, biochemical assay; response scale: 100% = response to 6.5 mM cAMP. O95398; further: potency means the concentration at half of the fitted maximal effect; nearly all actives have a fitted effect of over 60% in size
#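 EPAC1 100 nM, Rap1B–BODIPY-GDP 250 nM, unlabeled GDP 50 uM; compound titration; 5 min RT; kinetic read ex480/em540 at 5-min intervals ×30 min; data normalized to 6.5 mM cAMP agonist control.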
# FBPA coupling cs: counter-screen for Giardia aldolase inhibitors: coupling enzyme system; coupling enzyme system counterscreen, AmpLite Red fluorescence; activity change, negative = inhibition, % at 58.2 µM, hits read low; actives 0.67% (n = 290,000); AID 2472; in the data active means activity change below about -30%; further: on the % scale 0 is the no-effect control and ±100 the full control effect
#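 Final compound at 57.5 uM, incubated 10 min at RT with coupling enzyme reagent (glyceraldehyde-3-phosphate), then 20 min with substrate and AmpLite Red detection. Fluorescence read at 525/598 nm; tests interference with the coupling assay, not aldolase inhibition.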
# EPAC2 agonist: activates human EPAC2 exchange factor; EPAC2 activation, biochemical qHTS; response scale: 100% = 6.5 mM cAMP response; actives 0.079% (n = 360,000); AID 720711; Potency, µM (titrated, usually from 154 µM), without a hit: at the highest dose activation, actives largely listed as activators; Q8WZA2; further: potency means the concentration at half of the fitted maximal effect; nearly all actives have a fitted effect of over 50% in size
#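 Each well held 100 nM EPAC2, 250 nM RAP1B-BODIPY-GDP and 50 uM GDP. Fluorescence, read at 5-min intervals to 30 min, was referenced to a 6.5 mM cAMP positive control.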
# USP1-UAF1 inh: USP1/UAF1 (human) deubiquitinase inhibition; Potency, µM (top dose mostly 57.1 µM), inactives show at the highest dose activity change, negative = inhibition, actives largely listed as inhibitors; O94782; recombinant USP1/UAF1, Ub-Rhodamine cleavage fluorescence; actives 0.23% (n = 390,000); further: potency means the concentration at half of the fitted maximal effect; on the % scale 0 is the no-effect control and ±100 the full control effect; nearly all actives have a fitted effect of over 60% in size
# Target sequence (O94782 whole entry, looked up): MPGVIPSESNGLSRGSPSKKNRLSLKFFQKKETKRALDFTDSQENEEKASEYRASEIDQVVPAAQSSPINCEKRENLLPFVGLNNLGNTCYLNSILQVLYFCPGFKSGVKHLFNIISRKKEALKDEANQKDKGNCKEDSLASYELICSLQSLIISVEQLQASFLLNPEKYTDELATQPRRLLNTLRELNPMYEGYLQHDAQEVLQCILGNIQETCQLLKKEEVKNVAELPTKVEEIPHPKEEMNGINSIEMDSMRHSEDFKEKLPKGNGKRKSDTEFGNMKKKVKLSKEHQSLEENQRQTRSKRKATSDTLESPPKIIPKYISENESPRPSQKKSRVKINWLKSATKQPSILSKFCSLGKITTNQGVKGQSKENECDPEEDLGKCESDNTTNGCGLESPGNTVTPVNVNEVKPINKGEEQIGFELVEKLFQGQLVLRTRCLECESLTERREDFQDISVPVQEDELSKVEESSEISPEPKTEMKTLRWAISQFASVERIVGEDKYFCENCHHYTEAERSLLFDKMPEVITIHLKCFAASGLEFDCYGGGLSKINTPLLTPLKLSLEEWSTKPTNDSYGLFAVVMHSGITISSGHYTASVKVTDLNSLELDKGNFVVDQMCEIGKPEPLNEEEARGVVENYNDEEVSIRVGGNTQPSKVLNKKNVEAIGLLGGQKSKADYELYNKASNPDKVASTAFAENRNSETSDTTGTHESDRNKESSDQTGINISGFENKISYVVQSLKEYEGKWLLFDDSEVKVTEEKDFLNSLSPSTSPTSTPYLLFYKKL
#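 High-throughput fluorogenic screen: 1nM USP1/UAF1 complex, Ub-Rho substrate 150nM final, 50mM HEPES pH 7.8 with 0.5mM EDTA, 0.1 mg/ml BSA, 1mM TCEP and 0.01% Tween-20.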
# EPAC2 antagonist: EPAC2 (human) antagonism. AID 720708. EPAC2 GEF exchange of Rap1B-BODIPY-GDP, fluorescence. Potency, µM (series often up to 114 µM), for the others: top-dose activity, negative = inhibition, usual class: inhibitors. actives 0.18% (n = 360,000); further: potency means the concentration at half of the fitted maximal effect; on the % scale 0 is the no-effect control and ±100 the full control effect; nearly all actives have a fitted effect of over 45% in size
# * marks the source's active call; other numbers are inactive results; ? = inconclusive; . = no result given; [ ] = dose if it differs, or a comment. Sampled rows, rich in hits. Any-hit rate of the full collection: about 0.87%. Unless noted, the call rests on the fitted dose curve; in most records, active means well fitted curve in the direction sought with a large enough effect; inconclusive means small, poorly fitted or top-dose-only effect, or another doubt; inactive means no such curve, though single readings can be large; an effect the other way counts as inactive or inconclusive.
SMILES,EPAC1 antag,EPAC1 ag,FBPA coupling cs,EPAC2 agonist,USP1-UAF1 inh,EPAC2 antagonist
COc1ccc(C)cc1NC(=O)COC(=O)c1ccc(OCc2ccc(Cl)cc2Cl)c(OC)c1,-13%,4%,5,-3%,-5%,3%
Cc1ccc(CNC(=O)c2cccc3c2C(=O)c2ccc(N4CCOCC4)cc2S3(=O)=O)cc1,-23%,-26%,.,-1%,?,44%
O=S(=O)(Nc1ccc2cn[nH]c2c1)c1ccc(Cl)cc1,-8%,-13%,-2,6%,-10%,-30%
O=C(Nc1ccc2cccnc2c1)c1ccc(Br)cc1,-27%,16%,-3,21%,2%,-6%
Cc1nn(-c2ccccn2)c2c1-c1nc(N)ncc1CC2,-3%,-1%,-47*,-6%,-19%,9%
COc1cc(/C=C/c2nc(C#N)c(NC3CCCCC3)o2)cc(OC)c1OC,.,.,.,.,-23%,.
O=S(=O)(O)c1cccc(N=Nc2c(O)ccc3ccccc23)c1,-13%,-2%,5,-3%,?,35µM*
Cc1ccc(S(=O)(=O)N(C)C[C@@H]2OCc3cnnn3CCCC(=O)N([C@@H](C)CO)C[C@@H]2C)cc1,19%,4%,.,19%,-2%,3%
Cc1ccc(NC2=C/C(=N\S(=O)(=O)c3cccs3)c3ccccc3C2=O)c(C)c1,-18%,7%,-2,13%,2µM*,-9%
CCc1ccc2[nH]c(=O)c(CN(Cc3ccc(OC)cc3)Cc3nnnn3CCOC)cc2c1,-15%,7%,-74*,-14%[15.6 µM],-9%,-19%
C=CCOc1c(Br)cc(/C=N/O)cc1OCC,-10%,-3%,-6,-10%,-17%,?
COc1cc(CNc2ccc(O)cc2)cc(Br)c1OCc1ccccc1,40µM*,17%,-41*,14%,-27%,?
Cc1cc(C)c2oc(C(=O)N(Cc3cccs3)C3CCS(=O)(=O)C3)cc(=O)c2c1 (stereo not given),19%,-12%,1,5%,-22%,4%
Cc1nnc(N/N=C/c2ccco2)n1N,3%,8%,-42*,-4%,-17%,6%
CN(C)C(=O)c1ccc(N/C=C(\C=O)c2nc3ccccc3o2)cc1,-3%,-8%,4,3%,-11%,3%
O=C(CS(=O)c1ccc(C(F)(F)F)cc1[N+](=O)[O-])Oc1ccccc1 (stereo not given),-22%,21%,-39*,17%,-16%,-17%
O=C(CNCCC1=CCCCC1)Nc1ccccc1N1CCCCC1,-10%,9%,-42*,20%,-13%,-12%
Cc1nn(-c2ccccn2)c2c1-c1nc(N3CCOCC3)ncc1CC2,-7%,1%,-39*,2%,7%,-6%
COC(=O)C1=C(N)Oc2cc(C)[nH]c(=O)c2C1c1cc(OC)c(OC)c(OC)c1 (stereo not given),8%,-11%,0,-1%,-18%,9%
Cc1cccc(-n2nnnc2SCC(=O)N(CC(C)C)c2c(N)n(CC(C)C)c(=O)[nH]c2=O)c1,-5%,-2%,1,-16%,-5%,28%
O=C(COC(=O)c1ccc2c(c1Cl)C(=O)c1ccccc1C2=O)NC1CCCCC1,5%,12%,-2,6%,-31%,-19%
N#Cc1c(N)nc(N2CCCC2)c(C#N)c1-c1ccc(Cl)cc1,-3%,-3%,0,-8%,-26%,1%[57.1 µM]
CCOc1cc(N2CCOCC2)c(OCC)cc1NC(=O)CSc1n[nH]c(N)n1,-2%,0%,-20,13%,-24%,1%
Cc1ccc(Cl)cc1-n1ncc2c(NCCc3ccccc3)ncnc21,.,.,.,.,-4%,.
CC1CC1c1ccc(/C=C(\C#N)C(=O)Nc2ccccc2Cl)o1 (stereo not given),-14%,100µM*,0,4%,?,5%
SMILES,EPAC1 antag,EPAC1 ag,FBPA coupling cs,EPAC2 agonist,USP1-UAF1 inh,EPAC2 antagonist
N#C/C(=C\c1cn(Cc2ccc(C#N)cc2)c2ccccc12)C(=O)NCc1cccs1,9%,0%,-1,79µM*,-5%,20%
CCSC(=O)N=Nc1ccc(O)cc1,-17%,-33%,.,-18%,32µM*,-19%
CC(C)N=c1scc(-c2ccco2)n1/N=C/c1ccc(O)c(O)c1,?,22%,-5,?,-21%,-25%
Cn1c(=O)c(=O)n(C)c2cc(C(=O)NCc3ccccc3Cl)ccc21,.,.,.,.,-14%,.
CN1c2ccccc2N(C)C1(C)c1ccccc1,-4%,7%,-1,-4%,?,-12%
CCOC(=O)CNC(=O)N1CCC(CCC(=O)N(C)Cc2ccccc2)CC1,-6%,5%,2,3%,-18%,-7%
O=[N+]([O-])c1cc(C(F)(F)F)ccc1Cl,18%,-10%,.,13%,-21%,5%
COCCN=c1scc(-c2ccco2)n1/N=C/c1ccc(O)c(O)c1O,18µM*,5%,-51*,-2%,?,12%
COc1cc(/C=C2\SC(=S)N(NS(=O)(=O)c3ccccc3)C2=O)cc(OC)c1OC,?,3%,20,5%,-8%,50µM*
COc1ccc(OC)c(CNC(=O)CCS(=O)(=O)c2ccc3c(c2)oc(=O)n3C)c1,2%,11%,.,6%,-10%,3%
CCOc1ccc(NC(=O)Nc2ccc3nsnc3c2)cc1,-6%,8%,-6,4%,-4%,-6%
CCOC(=O)c1csc(NC(=O)C(C)(C)C)n1,-12%,-1%,3,-2%,-26%,4%
CC1=Nc2ccccc2/C1=C\c1nc(-c2ccc(F)cc2)oc1O,26%,89µM*,-1,?,28µM*,47%
Cc1ccc(N2CCN(C(=O)NC3CCCCC3)CC2)c(C)c1,4%,-6%,6,-7%,-12%,-20%
Cc1cc(C)c(S(=O)(=O)Nc2ccc(O)cc2)cc1C,4%,-2%,-1,7%,-20%,2%
O=[N+]([O-])c1ccc(N/N=C/c2cccc(O)c2O)c(S(=O)(=O)N2CCOCC2)c1,?,-2%,-10,7%,1%,5%
O=C(COC(=O)c1cccnc1Cl)Nc1cccc(S(=O)(=O)N2CCCCC2)c1,-20%,7%,0,17%,?,-1%
CC(C)(C)C(=O)Nc1ccc2nc(SCC(=O)N3CCCC3)sc2c1,.,.,.,.,-12%,.
